High-throughput results as filed in PubChem.
Rows were chosen to be rich in hits. Some 1.5% of all compounds tested hit in one or more screens of this group.
MRP1 act: activates MRP-1; H69AR cells + doxorubicin, viability rescue, CellTiter-Glo; viability increase, % at 10 µM; hit rate 0.61% among 140,000; AID 799;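 active = viability gain under doxorubicin at or above a set limit, the compound median plus 3 SD, cut at about 4.7% in these data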;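 also: MRP-1 overexpressing cells given doxorubicin 25 µM after compound pretreatment; 18-22 h compound pretreatment then 72 h with doxorubicin before readout; 0% = doxorubicin-only wells and 100% = vehicle-treated cells without doxorubicin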
MRP resist rev: compounds reversing MRP-mediated drug resistance; H69AR cells + 2 uM doxorubicin, CellTiter-Glo, 72 h; differential viability (reversal), % at 10 µM; hit rate 0.04% among 85,000; AID 602;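 active = viability drop by adding the cancer drug above about 55%, with treated viability meeting a 40% cutoff, limit read from the data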;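 also: viability without doxorubicin minus viability with 2 µM doxorubicin for each compound; larger differential means the compound sensitizes cells more to doxorubicin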
DAT uptake mod: human DAT dopamine uptake with cocaine, either direction; B-score at 10 µM; LLC-PK1 hDAT cells, [14C]-dopamine uptake with cocaine IC80; actives deviate in either direction; hit rate 1.3% among 110,000;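 active = Z score or B-score, a plate-position-corrected score, falls beyond the plate's 99.7% confidence bounds, in either direction; inactive = both scores lie inside the 99.7% bounds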;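 also: scored against the spread of the other compound wells on the same plate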
Target sequence (Q01959 whole entry, looked up): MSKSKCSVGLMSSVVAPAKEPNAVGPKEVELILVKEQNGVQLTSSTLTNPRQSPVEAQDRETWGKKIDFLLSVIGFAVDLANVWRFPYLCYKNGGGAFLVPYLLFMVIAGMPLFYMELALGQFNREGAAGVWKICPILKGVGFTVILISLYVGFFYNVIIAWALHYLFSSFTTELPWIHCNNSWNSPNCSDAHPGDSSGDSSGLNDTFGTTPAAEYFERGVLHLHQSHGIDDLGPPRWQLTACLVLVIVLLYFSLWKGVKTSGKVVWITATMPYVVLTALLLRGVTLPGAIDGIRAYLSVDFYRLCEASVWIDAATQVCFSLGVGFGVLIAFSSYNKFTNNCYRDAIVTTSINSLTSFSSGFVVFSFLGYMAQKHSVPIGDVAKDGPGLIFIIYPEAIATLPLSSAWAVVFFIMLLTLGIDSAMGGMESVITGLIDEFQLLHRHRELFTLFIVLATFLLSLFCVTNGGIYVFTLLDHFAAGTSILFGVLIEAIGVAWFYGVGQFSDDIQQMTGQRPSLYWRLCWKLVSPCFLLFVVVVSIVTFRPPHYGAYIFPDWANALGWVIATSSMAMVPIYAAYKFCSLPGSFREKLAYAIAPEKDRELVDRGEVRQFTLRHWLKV
Active calls of the source: *; · = no result shown.

SMILES	MRP1 act	MRP resist rev	DAT uptake mod
Cc1sc2ncnc(NCCCn3ccnc3)c2c1C	-1.6	17.7	-0.272
Cc1cccc(NS(=O)(=O)c2cc(C(=O)OC(C)C(=O)NCc3ccc4c(c3)OCO4)ccc2C)c1 (centres undefined)	4.8*	·	·
N#C/C(C(=O)NCc1ccco1)=C1/SC(Cc2ccc(Cl)cc2)C(=O)N1c1ccccc1 (centres undefined)	-1.4	43.6	0.414
COc1ccccc1CNC(=O)c1cnc2ccccn2c1=O	-1.8	7.2	3.51*
Cc1onc(-c2ccccc2Cl)c1C(=O)Nc1nnc(-c2ccc(Br)cc2)s1	7.2*	-7.8	0.0315
COC(=O)c1ccc(-n2c(C)nc(=O)c(-c3ccccc3)c2C)cc1	3.8	12.1	-0.347
Cc1ccc(CNC(=O)C2CCCN(S(=O)(=O)c3c(C)noc3C)C2)cc1 (centres undefined)	-4.5	12.6	-1.72
CCc1c(C)sc2nc(C(C)C)nc(SCC(=O)N3CCc4ccccc4C3)c12	-1.0	·	-0.993
O=C(Nc1nc(-c2cccc(Br)c2)cs1)Oc1ccccc1	0.1	·	-1.43
O=C(COc1ccc(Cl)cc1Cl)Nc1c(-c2cccs2)nc2ccccn12	-0.1	·	·
CCOC(=O)/C(C#N)=C\c1ccc(OCC(=O)Nc2ccc(C)cc2C)c(OC)c1	-3.1	·	0.0161
O=C(CSc1nnc(SCc2ccccc2)s1)NNC(=S)Nc1ccccc1	-1.3	·	·
O=C(Nc1cccc(F)c1)N1CCN(C/C=C/c2ccccc2)CC1	-2.1	1.3	2.21*
Cc1nc(=O)c(-c2ccccc2)c(C)n1-c1ccccc1C(=O)O	-0.9	11.8	-0.15
CCO[C@H]1OC(C(=O)N2CCN(C)CC2)=C[C@@H](C2CC2)[C@@H]1CCCO	·	·	-0.985
COCCNc1nnc(SCC(=O)c2c[nH]c3ccccc23)s1	-3.0	·	·
CCOC(=O)C(=O)Nc1cc(Cl)ccc1C	-1.2	·	·
Cc1onc(-c2ccccc2Cl)c1C(=O)Nc1nnc(-c2ccc(Cl)cc2Cl)s1	-1.2	5.7	-0.56
COc1ccc(C(=O)NCCn2cc(SCC(=O)Nc3nnc(C)s3)c3ccccc32)cc1	7.9*	-35.5	0.0576
O=C(Nc1ccccc1-c1ccccc1)c1ccc(NC(=O)c2ccco2)cc1	3.9	9.9	-0.514
O=C(Nc1ncn[nH]1)c1ccc(Cl)c(S(=O)(=O)Nc2ccc(Cl)cc2)c1	4.8*	·	·
O=C(c1cccc(S(=O)(=O)N2CCCC2)c1)N1CCN(c2ccccc2)CC1	-1.8	-0.1	1.07
COc1ccc(C(=O)n2c(SC)nc3cc4c(cc32)OCCO4)cc1	-3.4	·	-0.796
Cc1cc2ccccc2c(=O)n1CC(=O)NCC(=O)N(C)Cc1ccccc1	1.3	-10.7	-7.75*
Cc1nnc(NC(=O)CSc2cn(CCNC(=O)c3ccccc3)c3ccccc23)s1	-1.9	6.5	-0.147
SMILES	MRP1 act	MRP resist rev	DAT uptake mod
N#Cc1cc2c(nc1SCC(=O)Nc1sc3c(c1C#N)CCC3)CCCCCC2	-2.3	-6.2	2.65*
COc1cccc(-n2cnnn2)c1	-1.5	12.2	-0.182
Cc1n[nH]c(C)c1S(=O)(=O)N1CCCC(C(=O)NCc2ccccc2Cl)C1 (centres undefined)	-2.7	2.8	·
CCC(=O)Nc1cccc(NC(=S)NC(=O)c2ccccc2Cl)c1	-2.6	·	2.71*
Cc1sc2ncnc(Oc3ccc(-n4ccnc4)cc3)c2c1C	-4.0	-22.6	2.48*
CCCCCn1c(CN2CCCCC2CC)nc2c1c(=O)n(C)c(=O)n2C (centres undefined)	·	22.9	-0.707
O=C(c1ccccc1NS(=O)(=O)c1cccc(C(F)(F)F)c1)N1CCc2ccccc21	-2.5	·	·
COc1ccccc1CNC(=O)c1cnc2sccn2c1=O	·	5.9	-0.234
CCSc1nnc2n(-c3ccc(OC)cc3)c(=O)c3c4c(sc3n12)CCCC4	-2.1	-0.4	-7.99*
CCOC(=O)N1CCN(S(=O)(=O)c2cc(OCC)ccc2OCC)CC1	-3.5	-40.1	0.554
Cc1ccc(CC2S/C(=C(/C#N)C(=O)NCc3ccco3)N(c3ccccc3)C2=O)cc1 (centres undefined)	6.6*	-32.8	2.16
Clc1ccc(C2=Nn3c(nnc3-c3cccs3)SC2)cc1	-4.8	9.7	-0.145
CCOc1ccc2cc(/C=C/C(=O)c3ccco3)c(Cl)nc2c1	-3.0	1.5	·
Cc1onc(-c2c(F)cccc2Cl)c1C(=O)Nc1nnc(-c2ccccc2)s1	0.6	-31.0	-0.697
COc1ccc(OCc2nnc(SCC(=O)NNC(=O)c3ccc(C)cc3)n2C)cc1	-1.4	·	·
